The subject of assay [1] is Wnt5a (protein binding on small-molecule microarray). The assay is described as follows: Wnt5a binders on small-molecule microarray, primary screen, biophysical, 635/667 nm fluorescence (AID 1142).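 Further: fluorescence read at 667 nm with signal to noise per printed feature.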 Conditions: 635 nm fluorescence, higher = more signal.
Assay [2] is described as follows: cell viability in Huh7 cells, primary screen, cytotoxicity control for HCV replication inhibitor project, CellTiter-Glo luminescence, basal, 48 h (AID 1143).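 Further: Huh7 hepatoma cells carrying a hepatitis C replication reporter with no stimulus; test concentration not given here.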 Conditions: Huh7 HCV replicon, higher = more signal, called active from +8 up or from −8 down. A general note: ATP-based viability assays read luminescence as a measure of living cells.
Assay [3] can be described thus: P. aeruginosa biofilm formation inhibitors, primary screen, PAO1 strain, BacTiter-Glo luminescence, LB-PBS (AID 1144). Conditions: 12 h, higher = more signal.
Assay [4] in a line: CREB reporter modulators without forskolin, primary screen, cell-based, PC12, CRE-LacZ reporter, unstimulated (AID 1145). Conditions: no forskolin, luminescence, 4.5 h, higher = more signal, called active from +8 up or from −8 down.
Assay [5] in a line: CREB reporter modulators under forskolin, primary screen, cell-based, PC12, CRE-LacZ reporter, forskolin-stimulated (AID 1146).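 Further: PC12 cells with 6xCRE LacZ reporter stimulated by forskolin 10 µM; beta-galactosidase reporter signal reflecting CREB driven transcription.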 Conditions: luminescence, 4.5 h, higher = more signal, called active from +8 up or from −8 down.
The target of assay [6] is Streptavidin (Streptomyces avidinii) (UniProt P22629). The assay is described as follows: streptavidin binders on small-molecule microarray, primary screen, artefact control for SMM compound annotation, biophysical, 635/667 nm fluorescence (AID 1147).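 Further: signal reflects streptavidin binding to arrayed compounds as a control protein.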 Conditions: streptavidin binding, higher = more signal.
Streptavidin (Streptomyces avidinii), sequence (P22629 whole entry, looked up): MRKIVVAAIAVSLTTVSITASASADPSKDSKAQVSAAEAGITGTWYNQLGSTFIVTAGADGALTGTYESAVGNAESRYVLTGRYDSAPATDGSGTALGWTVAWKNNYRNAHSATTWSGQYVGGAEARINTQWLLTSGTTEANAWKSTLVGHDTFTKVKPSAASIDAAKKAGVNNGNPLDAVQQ
A short description of assay [7]: small-molecule binders of probe aInhba, primary screen, biochemical, small-molecule microarray, 635/667 nm fluorescence (AID 1148).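 Further: score merges 667nm spot fluorescence with signal-to-noise for antibody binding to printed compounds.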 Conditions: higher = more signal.
Assay [8] addresses Torsin-1A (Homo sapiens) (UniProt O14656). The assay is described as follows: torsin A binders from cell lysate, primary screen, small-molecule microarray, wild-type, 635/667 nm (AID 1149). Conditions: COS7 hTOR1A-WT lysate, 635 nm fluorescence, higher = more signal.
For assay [9] the target is unchanged. The assay is described as follows: small-molecule binders of mutant TOR1A in lysate, primary screen, cell lysate, small-molecule microarray, COS7 lysate, 635/667 nm fluorescence (AID 1150).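 Further: score pools 667 nm emission and signal to noise measuring lysate protein binding.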 Conditions: COS7 hTOR1A mutant lysate, 635 nm fluorescence, higher = more signal.
The test system of assay [10] is Sonic hedgehog protein (Shh). As to the kind of experiment: small-molecule binders of Shh protein, primary screen, biochemical, small-molecule microarray, 635/667 nm fluorescence (AID 1151).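 Further: Shh protein binding to compounds spotted on small-molecule microarray slides; score combines spot fluorescence intensity with signal-to-noise across triplicate slides.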 Conditions: small-molecule microarray binding, 635 nm fluorescence; higher = more signal.
A short description of assay [11]: E. coli DRC41 culture turbidity changes, primary screen, E. coli filamentation inducer project, strain DRC41, OD650, 48 h (AID 1152).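 Further: E. coli MC1000 strain DRC41 lacking acrAB efflux pump and sulA.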 Conditions: E. coli DRC41 (acrAB sulA), higher = more signal, called active from +8 up or from −8 down.
Assay [12] is described as follows: small-molecule binders of probe aLefty1, primary screen, biochemical, small-molecule microarray, 635/667 nm fluorescence (AID 1153).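 Further: score merges spot fluorescence with signal-to-noise ratio from the scanned slide images.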 Conditions: higher = more signal.
The nature of assay [13]: PSAC antagonists in infected red cells, primary screen, cell-based, P. falciparum Indochina, OD700, 1 h (AID 1154). Conditions: P. falciparum Indochina infected RBC osmotic lysis, higher = more signal, called active from +8 up or from −8 down.
Assay [14] is described as follows: PSAC antagonists in infected red cells, primary screen, cell-based, P. falciparum Indochina, OD700, 2 h (AID 1155).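 Further: lysis reports solute entry through the parasite surface anion channel PSAC; channel blockers reduce lysis of infected cells.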 Conditions: P. falciparum Indochina infected erythrocytes, osmotic lysis OD700; higher = more signal, called active from +8 up or from −8 down.
A short description of assay [15]: osmotic lysis modulators in infected erythrocytes, primary screen, PSAC antagonist project, cell-based, P. falciparum Indochina, OD700, 3 h (AID 1156). Conditions: higher = more signal, called active from +8 up or from −8 down.
Assay [16] in a line: PSAC antagonists in infected red cells, primary screen, cell-based, P. falciparum Indochina, OD700, 18 h (AID 1157). Conditions: P. falciparum Indochina infected erythrocytes, osmotic lysis OD700, 18 h; higher = more signal, called active from +8 up or from −8 down.
The nature of assay [17]: modulators of S6 phosphorylation in cells, primary screen, cell-based, A549, cytoblot, luminescence, serum-stimulated (AID 1158).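 Further: serum-stimulated A549 lung adenocarcinoma cells; signal is phosphorylated S6 detected by cytoblot immunostaining with HRP secondary.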 Conditions: A549 phospho-S6 cytoblot, 5 h, higher = more signal.
The target in assay [18] is NADPH oxidase 2 (Homo sapiens) (UniProt P04839). The assay is described as follows: NOX2-dependent H2O2 signal modulators, primary screen, NOX inhibitor project, cell-based, HEK293-NOX2, PMA-stimulated, Amplex Red fluorescence (AID 1159). Further: test concentration not given here. Conditions: 45 min, higher = more signal, called active from +8 up or from −8 down.
NADPH oxidase 2 (Homo sapiens), sequence (P04839 whole entry, looked up): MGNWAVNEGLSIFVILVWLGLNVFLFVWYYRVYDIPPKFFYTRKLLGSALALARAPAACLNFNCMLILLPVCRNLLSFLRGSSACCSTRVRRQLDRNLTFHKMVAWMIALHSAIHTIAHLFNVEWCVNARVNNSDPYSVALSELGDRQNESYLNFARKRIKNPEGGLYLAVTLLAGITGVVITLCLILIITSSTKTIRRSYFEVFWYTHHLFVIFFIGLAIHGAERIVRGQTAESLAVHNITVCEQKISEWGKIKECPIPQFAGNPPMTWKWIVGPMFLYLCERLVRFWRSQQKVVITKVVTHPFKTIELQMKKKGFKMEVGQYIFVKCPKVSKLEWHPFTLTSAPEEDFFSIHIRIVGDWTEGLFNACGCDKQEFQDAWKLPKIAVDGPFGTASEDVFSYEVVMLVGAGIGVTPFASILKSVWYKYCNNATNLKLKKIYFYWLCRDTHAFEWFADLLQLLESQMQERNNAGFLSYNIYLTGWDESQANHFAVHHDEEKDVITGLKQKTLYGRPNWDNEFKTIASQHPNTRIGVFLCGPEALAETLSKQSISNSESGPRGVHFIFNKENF
Assay [19] concerns the target NADPH oxidase 4 (Homo sapiens) (UniProt Q9NPH5). As to the kind of experiment: NOX4-dependent H2O2 signal modulators, primary screen, NOX inhibitor project, cell-based, HEK293-NOX4, tetracycline-induced, Amplex Red fluorescence (AID 1160). Conditions: 45 min, higher = more signal, called active from +8 up or from −8 down.
Assay [20] has as its target NADPH oxidase 5 (Homo sapiens) (UniProt Q96PH1). As to the kind of experiment: NOX5-dependent H2O2 signal modulators, primary screen, NOX inhibitor project, cell-based, HEK293-NOX5, Amplex Red fluorescence (AID 1161). Conditions: HEK293-NOX5, ionomycin, 45 min, higher = more signal.

The source made the active and inactive calls. Unless noted, how the calls were made is not given here.

Torsin-1A (Homo sapiens), sequence (O14656 whole entry, looked up): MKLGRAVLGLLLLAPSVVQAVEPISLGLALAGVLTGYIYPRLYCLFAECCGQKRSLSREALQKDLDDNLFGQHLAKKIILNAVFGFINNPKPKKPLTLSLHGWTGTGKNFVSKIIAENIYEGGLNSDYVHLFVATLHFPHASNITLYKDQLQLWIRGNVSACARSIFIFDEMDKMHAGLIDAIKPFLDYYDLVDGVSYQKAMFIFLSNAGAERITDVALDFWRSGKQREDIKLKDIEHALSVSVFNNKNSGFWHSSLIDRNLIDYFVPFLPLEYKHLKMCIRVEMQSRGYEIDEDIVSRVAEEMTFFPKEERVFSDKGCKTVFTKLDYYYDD
NADPH oxidase 5 (Homo sapiens), sequence (Q96PH1 whole entry, looked up): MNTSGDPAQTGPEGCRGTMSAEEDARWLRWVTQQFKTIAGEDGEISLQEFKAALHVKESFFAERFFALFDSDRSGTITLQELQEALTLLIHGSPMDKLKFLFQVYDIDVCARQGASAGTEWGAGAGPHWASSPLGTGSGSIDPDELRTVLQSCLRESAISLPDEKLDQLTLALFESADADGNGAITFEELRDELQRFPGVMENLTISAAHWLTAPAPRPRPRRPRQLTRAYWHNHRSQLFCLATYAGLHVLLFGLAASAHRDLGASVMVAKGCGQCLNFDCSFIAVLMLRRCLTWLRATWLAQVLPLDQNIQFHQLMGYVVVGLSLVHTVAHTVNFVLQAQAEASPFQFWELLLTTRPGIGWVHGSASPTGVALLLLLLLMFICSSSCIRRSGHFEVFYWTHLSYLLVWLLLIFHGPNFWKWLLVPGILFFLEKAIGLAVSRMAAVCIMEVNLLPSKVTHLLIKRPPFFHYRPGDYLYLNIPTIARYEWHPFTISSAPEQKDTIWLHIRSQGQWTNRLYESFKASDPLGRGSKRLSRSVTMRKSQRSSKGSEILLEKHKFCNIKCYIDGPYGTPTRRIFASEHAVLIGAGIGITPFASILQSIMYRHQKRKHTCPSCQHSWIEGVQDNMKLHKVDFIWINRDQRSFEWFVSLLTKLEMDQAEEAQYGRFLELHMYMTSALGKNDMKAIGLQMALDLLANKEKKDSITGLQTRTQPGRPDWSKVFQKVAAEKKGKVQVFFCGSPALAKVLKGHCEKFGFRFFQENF
NADPH oxidase 4 (Homo sapiens), sequence (Q9NPH5 whole entry, looked up): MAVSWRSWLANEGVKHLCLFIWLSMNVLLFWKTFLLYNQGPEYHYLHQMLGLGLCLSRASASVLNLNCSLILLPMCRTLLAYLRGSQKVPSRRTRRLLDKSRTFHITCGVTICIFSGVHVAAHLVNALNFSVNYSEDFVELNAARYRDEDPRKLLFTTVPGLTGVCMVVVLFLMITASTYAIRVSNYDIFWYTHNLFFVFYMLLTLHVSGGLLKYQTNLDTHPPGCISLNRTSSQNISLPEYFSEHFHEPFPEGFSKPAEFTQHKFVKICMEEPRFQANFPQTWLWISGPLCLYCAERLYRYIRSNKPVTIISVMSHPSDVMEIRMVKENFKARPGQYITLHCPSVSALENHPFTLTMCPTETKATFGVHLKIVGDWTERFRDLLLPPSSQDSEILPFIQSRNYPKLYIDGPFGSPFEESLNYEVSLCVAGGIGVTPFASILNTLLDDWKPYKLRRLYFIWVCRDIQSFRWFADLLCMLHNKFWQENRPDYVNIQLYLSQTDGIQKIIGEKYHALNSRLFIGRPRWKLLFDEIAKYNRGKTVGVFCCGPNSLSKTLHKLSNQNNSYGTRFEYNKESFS

`CCCC=C(CCC)[C@@H](NS(=O)(=O)c1ccc(C(F)(F)F)cc1)c1ccccc1`: the composite z-score was 0.001 in assay [1]; 0.578 in [6]; 0.156 in [7]; -0.0214 in the assay with Torsin-1A (Homo sapiens) [8]; -0.0562 in the assay with Torsin-1A (Homo sapiens) [9]; 0.108 in assay [10]. Also, the composite z-score in assay [12] was found to be 0.379. The z-score in [2] is -1.09 (inactive); in assay [3], -0.869 (inactive); in assay [4], -0.565 (inactive); in assay [5], 1.32 (inactive); in assay [11], -2.49 (inactive); in assay [13], 0.669 (inactive). Besides, the z-score is 0.546 (inactive) in [14]; 0.248 (inactive) in [15]; 0.567 (inactive) in assay [16]; -0.286 in assay [17]; -0.832 (inactive) in assay [18]; -1.74 (inactive) in assay [19]. For the same compound, the z-score in [20] was found to be 2.42.

Take `COc1cccc(C)c1NC(=O)O[C@H]1[C@H](OC(=O)Nc2ccc3c(c2)OCO3)[C@@H](OC(=O)Nc2ccc3c(c2)OCO3)[C@@H](OC)O[C@@H]1CO`: the composite z-score in [1] worked out at 0.648; in assay [6], 1.3; in [7] it was 0.0319; with Torsin-1A (Homo sapiens) [8], 1.11; in the assay with Torsin-1A (Homo sapiens) [9], 1.19; in assay [10], 1.54. In assay [12], the composite z-score was -0.165. Further, the z-score in assay [2] was -1.19 (inactive); in [3], 0.0488 (inactive); in assay [4], 1.45 (inactive); in assay [5], -0.424 (inactive); in assay [11], 0.132 (inactive); in assay [13] it was 5.81 (inactive). The z-score in assay [14] was 1.26 (inactive); in assay [15], 0.579 (inactive); in [16] it was 0.349 (inactive); in [17], -0.227; in assay [18] it was -1.21 (inactive); in assay [19], -0.747 (inactive). Besides, the z-score in [20] is -1.67.

For `CCCC=C(CCC)[C@@H](NC(=O)c1cccs1)c1ccc(C(=O)OC)cc1`, the composite z-score in assay [1] is 0.535; in assay [6], 0.373; in assay [7], 0.375; in the assay with Torsin-1A (Homo sapiens) [8], 0.657; with Torsin-1A (Homo sapiens) [9] it was 0.183; in [10], -0.83. The compound also showed a composite z-score in assay [12] of 0.911. The z-score in assay [2] is -0.268 (inactive); in assay [3] it was -0.473 (inactive); in [4] it was -0.951 (inactive); in assay [5], 0.158 (inactive); in assay [11], -1.24 (inactive); in [13], -1.3 (inactive). Further, the z-score in assay [14] was -0.864 (inactive); in assay [15] it was -1.72 (inactive); in [16], -1.27 (inactive); in [17], 1.28; in [18], 0.0754 (inactive); in assay [19], 1.74 (inactive). Besides, in [20], the z-score was 2.06.

Consider `C[C@@H]1NC(=O)[C@@H](Cc2ccccc2)NC(=O)[C@@]23C(=O)N[C@@H](Cc4ccccc4)C2[C@H](C)[C@@]2(C)O[C@H]2C3/C=C/C/C=C\CNC1=O` (stereo not given in full), for which the composite z-score is -0.186 in assay [1]; -0.963 in [6]; -0.187 in [7]; 0.406 with Torsin-1A (Homo sapiens) [8]; 0.32 with Torsin-1A (Homo sapiens) [9]; 1.45 in [10]. Also, the composite z-score in assay [12] was -0.0046. Further, the z-score was 0.15 (inactive) in [2]; 0.111 (inactive) in assay [3]; 3.57 (inactive) in assay [4]; 0.272 (inactive) in assay [5]; -1.02 (inactive) in assay [11]; 1.92 (inactive) in assay [13]. Also, the z-score in assay [14] is 0.581 (inactive); in [15], 0.638 (inactive); in [16], 0.159 (inactive); in assay [17], -0.177; in assay [18] it was 0.722 (inactive); in assay [19], -0.614 (inactive). In [20], this compound came in with a z-score of 0.523.

With `CO[C@H]1O[C@H](CO)[C@@H](OC(=O)Nc2ccc3c(c2)OCO3)[C@H](OC(=O)Nc2ccc3c(c2)OCO3)[C@@H]1OC(=O)Nc1ccc2c(c1)OCO2`, the composite z-score was 0.523 in assay [1]; 1.11 in assay [6]; -0.0087 in assay [7]; 0.967 in the assay with Torsin-1A (Homo sapiens) [8]; 1.05 with Torsin-1A (Homo sapiens) [9]; 0.164 in assay [10]. In addition, the composite z-score in assay [12] was found to be 0.26. For the same compound, the z-score in assay [2] was -2.3 (inactive); in assay [3], 0.506 (inactive); in assay [4] it was 0.643 (inactive); in assay [5], -1.48 (inactive); in assay [11] it was -0.53 (inactive); in assay [13], 11 (active). For the same compound, the z-score in [14] was 1.62 (inactive); in [15], 1.55 (inactive); in assay [16], 0.742 (inactive); in [17], -0.563; in assay [18], -1.32 (inactive); in assay [19] it was -1.19 (inactive). The z-score in assay [20] was -1.57.

`CCOC(=O)C[C@H]1[C@H](OC(=O)c2ccccc2-c2ccccc2)[C@@H](NC(=O)c2ccc3ccccc3c2)c2cc(OCCCO)ccc2N1C(=O)c1ccccc1`: the composite z-score in [1] turned out to be 0.331; in assay [6], 0.157; in assay [7] it was 0.102; with Torsin-1A (Homo sapiens) [8], 0.0464; in the assay with Torsin-1A (Homo sapiens) [9], 0.472; in [10], 0.536. In addition, the composite z-score in assay [12] is -0.152. For the same compound, the z-score in assay [2] was -0.399 (inactive); in assay [3], 1.6 (inactive); in assay [4], 2.94 (inactive); in assay [5] it was -0.0955 (inactive); in assay [11], 0.142 (inactive); in assay [13], 1.05 (inactive). Moreover, the z-score in [14] was 0.844 (inactive); in assay [15], 0.652 (inactive); in [16], 0.23 (inactive); in assay [17] it was -0.0193; in assay [18], 0.595 (inactive); in [19], 0.89 (inactive). In addition, the z-score in [20] was 1.53.

`[N-]=[N+]=Nc1ccccc1C[C@@]1(C(=O)N2CCOCC2)N=C(c2ccc(OCCCO)cc2)O[C@@H]1c1ccccc1`: the composite z-score is 1.21 in [1]; 0.269 in assay [6]; -0.135 in assay [7]; 0.156 with Torsin-1A (Homo sapiens) [8]; 0.53 with Torsin-1A (Homo sapiens) [9]; -0.227 in assay [10]. Moreover, the composite z-score in [12] was -0.88. Also, the z-score is -4.54 (inactive) in assay [2]; 0.83 (inactive) in assay [3]; 1.64 (inactive) in assay [4]; -0.197 (inactive) in [5]; 0.345 (inactive) in assay [11]; 28.5 (active) in assay [13]. Moreover, the z-score in [14] was 23.8 (active); in assay [15], 3.6 (inactive); in assay [16] it was 2.07 (inactive); in assay [17], -0.0419; in [18], 0.437 (inactive); in assay [19] it was 0.265 (inactive). Also, in assay [20], the z-score is -1.66.

Turning to `Cc1ccc(S[C@]2(C(=O)NCCN3CCOCC3)CC(=O)N(Cc3ccccc3Cl)[C@@H]2c2ccc(CO)cc2I)cc1`, the composite z-score in assay [1] is 0.0976; in [6], -0.343; in [7], 0.658; with Torsin-1A (Homo sapiens) [8], -1.69; with Torsin-1A (Homo sapiens) [9] it was 0.75; in assay [10], -0.316. This compound also came in with a composite z-score in [12] of 1.55. Further, the z-score in assay [2] is -2.1 (inactive); in [3], -0.0266 (inactive); in [4] it was -0.581 (inactive); in assay [5], 0.631 (inactive); in [11], 0.377 (inactive); in [13], 5.93 (inactive). Moreover, the z-score in assay [14] is 0.989 (inactive); in assay [15], 0.676 (inactive); in [16], 0.4 (inactive); in assay [17] it was -0.389; in assay [18] it was 1.78 (inactive); in assay [19] it was -1.12 (inactive). In assay [20], this compound yielded a z-score of 1.15.

These data come from PubChem BioAssay.
